“And” between values parts separate entries of the source, which are not always exact repeats. Equal entries are not always repeated. Inconclusive results are not listed. The source made the active and inactive calls. Unless noted, calls come from the whole dose curve.
Test system: not listed separately
Test: qHTS assay for small molecule activators of the nuclear factor-kappa B (NF-kB) signaling pathway (AID 651749; active = well fitted activation curve with a large enough effect in the signal ratio; the % refers to the signal ratio; note: % of control where 0% means no effect)
Conditions: NF-kB-bla ME-180 cells, beta-lactamase FRET ratio, 16 h; stronger effect = higher value
Procedure, shortened: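 Human ME-180 cervical cells with an NF-kB-bla construct; compounds added via 23 nL pin transfer, DMSO as vehicle; incubation 16 hr. Reporter activity measured by FRET disruption.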

**Q.** Which activation does the source give for `CCOC(C)=O` here?
**A.** -0.483% (inactive)

**Q.** With `CCCCC(CC)COC(=O)CC(C(=O)OCC(CC)CCCC)S(=O)(=O)O` (configuration not stated) as the compound, how does the activation read?
**A.** -3.42% (inactive)

**Q.** For `CC1=CCC(C(C)(C)O)CC1` (configuration not stated), which activation is on record?
**A.** -1.34% (inactive)

**Q.** Which activation does the source give for `C[C@H]1C[C@H]2[C@@H]3CCC4=CC(=O)C=C[C@]4(C)[C@@]3(F)[C@@H](O)C[C@]2(C)[C@@]1(O)C(=O)CO` here?
**A.** -3.68% (inactive)

**Q.** For `CC(O)CO` (configuration not stated), which activation is on record?
**A.** 3.41% (inactive) and -1.36% (inactive)

**Q.** With `O=CCCCC=O` as the compound, how does the activation read?
**A.** 3.18% (inactive)

Test system: not listed separately
Test: qHTS assay for small molecule disruptors of the mitochondrial membrane potential - 1 hr assay (AID 651754); note: % is set by controls: 0 for no effect and ±100 for the full control effect; nearly all actives have a fitted effect of over 35% in size
Conditions: series mostly up to 92.2 µM; ratio change, negative = depolarisation: at the top concentration
Procedure, shortened: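 Mitochondrial potential in living HepG2 cells after 1 hr compound treatment at 37C was read with Mito-MPS dye added for a further 30 min. Red aggregate and green monomer fluorescence were measured; loss of potential leaves dye as cytoplasmic monomers.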

**Q.** With `CCOC(C)=O` as the compound, how does the “ratio change, negative = depolarisation” value read?
**A.** -0.764% (inactive)

**Q.** With `O=S(=O)(O)O` as the compound, how does the outcome read?
**A.** inactive

**Q.** Which “ratio change, negative = depolarisation” value does the source give for `CCOc1ccc2c(c1)C(C)=CC(C)(C)N2` here?
**A.** 0.0631% (inactive)

**Q.** With `CCCCC/C=C\C/C=C\CCCCCCCC(=O)O` as the compound, how does the “ratio change, negative = depolarisation” value read?
**A.** -4.74% (inactive)

**Q.** With `CC(O)CO` (configuration not stated) as the compound, how does the outcome read?
**A.** inactive

**Q.** Which “ratio change, negative = depolarisation” value does the source give for `O=CCCCC=O` here?
**A.** 6.49% (inactive)

Test system: not listed separately
Test: qHTS assay for small molecule disruptors of the mitochondrial membrane potential - 5 hr assay (AID 651755); note: % is set by controls: 0 for no effect and ±100 for the full control effect; nearly all actives have a fitted effect of over 40% in size
Conditions: JC-1-type ratio dye; series mostly up to 92.2 µM; ratio change, negative = disruption: at the top concentration
Procedure, shortened: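 Seed HepG2 overnight, add compound, incubate 5 hr at 37C and 5% CO2, stain 30 min with Mito-MPS, then measure monomer (490/535 nm) and aggregate (540/590 nm) fluorescence.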

**Q.** With `CCOC(C)=O` as the compound, how does the “ratio change, negative = disruption” value read?
**A.** -2.24% (inactive)

**Q.** Which outcome does the source give for `O=S(=O)(O)O` here?
**A.** inactive

**Q.** Which “ratio change, negative = disruption” value does the source give for `CCOc1ccc2c(c1)C(C)=CC(C)(C)N2` here?
**A.** 3.5% (inactive)

**Q.** Which “ratio change, negative = disruption” value does the source give for `CCCCC/C=C\C/C=C\CCCCCCCC(=O)O` here?
**A.** 0.437% (inactive)

**Q.** Which outcome does the source give for `CC(O)CO` (configuration not stated) here?
**A.** inactive

**Q.** With `O=CCCCC=O` as the compound, how does the “ratio change, negative = disruption” value read?
**A.** -1.1% (inactive)

Target: Tumor necrosis factor (Homo sapiens) (UniProt P01375)
Test: qHTS assay to identify small molecules that stimulate Tumor Necrosis Factor-alpha (TNF-alpha) secretion (AID 651757; active = well fitted curve in the direction sought with a large enough effect in the signal ratio; the % refers to the signal ratio; note: 0% is about no effect)
Conditions: Human cells, HTRF 665/615 ratio; series mostly up to 92.2 µM; activation (TNF-alpha secretion): at the top concentration
Procedure, shortened: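 Secreted TNF-alpha quantified by TR-FRET sandwich of two labeled anti-TNF-alpha antibodies, incubated 3 hr at room temperature. Preceded by 17 hr, 37 C compound treatment of THP-1 cells at 3000 cells/well.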

Chain of Tumor necrosis factor (Homo sapiens) (P01375 whole entry, looked up): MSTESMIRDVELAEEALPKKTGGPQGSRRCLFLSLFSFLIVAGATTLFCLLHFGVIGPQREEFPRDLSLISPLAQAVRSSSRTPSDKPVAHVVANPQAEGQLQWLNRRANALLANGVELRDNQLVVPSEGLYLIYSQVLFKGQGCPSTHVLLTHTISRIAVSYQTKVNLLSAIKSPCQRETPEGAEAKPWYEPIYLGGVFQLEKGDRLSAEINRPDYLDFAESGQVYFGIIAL

**Q.** Which “activation (TNF-alpha secretion)” value does the source give for `CCOC(C)=O` here?
**A.** -0.0449% (inactive)

**Q.** For `IC(I)I`, which “activation (TNF-alpha secretion)” value is on record?
**A.** -0.0365% (inactive)

**Q.** Which outcome does the source give for `O=S(=O)(O)O` here?
**A.** inactive

**Q.** With `CCOc1ccc2c(c1)C(C)=CC(C)(C)N2` as the compound, how does the “activation (TNF-alpha secretion)” value read?
**A.** 1.65% (inactive)

**Q.** Which “activation (TNF-alpha secretion)” value does the source give for `CCCCC/C=C\C/C=C\CCCCCCCC(=O)O` here?
**A.** -0.724% (inactive)

**Q.** Which “activation (TNF-alpha secretion)” value does the source give for `CC(O)CO` (configuration not stated) here?
**A.** 0.464% (inactive)

**Q.** With `O=CCCCC=O` as the compound, how does the “activation (TNF-alpha secretion)” value read?
**A.** 0.123% (inactive)

Test system: not listed separately
Test: qHTS assay to identify small molecules that stimulate interleukin-8 (IL-8) secretion (AID 651758; active = well fitted activation curve with a large enough effect in the signal ratio; the % refers to the signal ratio; note: 0% is about no effect)
Conditions: HTRF ratio (665/615); series mostly up to 92.2 µM; activation: at the top concentration
Procedure, shortened: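 Quantitative HTS in THP-1 monocytic cells at 2000 cells per well, with 16 hrs compound incubation at 37 C. IL-8 in the medium was then quantified by HTRF immunoassay, read after 1-3 hrs at room temperature.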

**Q.** With `IC(I)I` as the compound, how does the “activation” value read?
**A.** 4.7% (inactive)

**Q.** For `O=S(=O)(O)O`, which “activation” value is on record?
**A.** 14.4% (inactive)

**Q.** For `CC(O)CO` (configuration not stated), which “activation” value is on record?
**A.** 15.3% (inactive)

Test system: not listed separately
Test: qHTS assay for environmental chemicals that activate the Aryl hydrocarbon Receptor (AhR) signaling pathway (AID 651777; active = well fitted activation curve with a large enough effect; note: % of control where 0% means no effect; nearly all actives have a fitted effect of over 15% in size)
Conditions: 1A2-DRE human hepatoma cells, luciferase, 24 h; stronger effect = higher value
Procedure, shortened: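 1A2-DRE human hepatoma reporter line; 1,200 cells/well; cmpd or DMSO 24 h, 37 C/5% CO2; One-Glo 30 min RT; luciferase lum.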

**Q.** Which activation does the source give for `CCCCC(CC)COC(=O)CC(C(=O)OCC(CC)CCCC)S(=O)(=O)O` (configuration not stated) here?
**A.** 0.833% (inactive)

**Q.** With `IC(I)I` as the compound, how does the activation read?
**A.** 3.72% (inactive)

**Q.** With `O=S(=O)(O)O` as the compound, how does the activation read?
**A.** -0.349% (inactive) and 1.61% (inactive)

**Q.** Which activation does the source give for `CCOc1ccc2c(c1)C(C)=CC(C)(C)N2` here?
**A.** 3.55% (inactive) and 2.98% (inactive)

**Q.** For `CC1=CCC(C(C)(C)O)CC1` (configuration not stated), which activation is on record?
**A.** 0.596% (inactive)

**Q.** Which activation does the source give for `CC1(C)C(C=C(Cl)Cl)C1C(=O)OCc1cccc(Oc2ccccc2)c1` (configuration not stated) here?
**A.** -0.92% (inactive) and -0.145% (inactive) and 0.247% (inactive)

**Q.** Which activation does the source give for `C[C@H]1C[C@H]2[C@@H]3CCC4=CC(=O)C=C[C@]4(C)[C@@]3(F)[C@@H](O)C[C@]2(C)[C@@]1(O)C(=O)CO` here?
**A.** -2.62% (inactive)

**Q.** Which activation does the source give for `CCCCC/C=C\C/C=C\CCCCCCCC(=O)O` here?
**A.** 0.916% (inactive) and -0.698% (inactive)

**Q.** Which activation does the source give for `CC(O)CO` (configuration not stated) here?
**A.** -1.84% (inactive) and -0.0903% (inactive)
